The values that follow come from PubChem BioAssay (Tox21).

Values joined by “and” are separate entries in the source; they are usually repeats but may differ in a detail not shown here. Equal entries are not always repeated. Inconclusive results are not listed. Some compounds were tested as several samples or in several runs, with calls that do not always agree. Active and inactive are the calls of the source. Unless noted, the call rests on the fitted dose curve.

Experiment [1] in a line: qHTS assay to identify small molecule agonists of the vitamin D receptor (VDR) signaling pathway - cell viability counter screen (AID 743224; active means well fitted curve in the direction sought with a large enough effect in the repeat runs; an effect the other way counts as inactive or inconclusive; further: nearly all actives have a fitted effect of over 50% in size; further: potency means the concentration at half of the fitted maximal effect). Summed up:
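Compounds were pin-transferred onto VDR-bla cells plated 4 h earlier; following 16 h incubation at 37C, cell viability was quantified by CellTiter-Glo luminescence after 30 min at room temperature.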
Background: In qHTS, concentration-response curves come from the screen itself.

Experiment [2] in a line: qHTS assay to identify small molecule antagonists of the vitamin D receptor (VDR) signaling pathway - cell viability counter screen (AID 743225; active means well fitted curve in the direction sought with a large enough effect in the repeat runs; an effect the other way counts as inactive or inconclusive; further: nearly all actives have a fitted effect of over 50% in size; further: potency means the concentration at half of the fitted maximal effect). Summed up: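 Viability counter screen run in the same wells as the beta-lactamase reporter assay: HEK 293T VDR-UAS-bla cells, 16 h compound exposure at 37C with 3 nM (final) 1-alpha,25-dihydroxyvitamin D3. CellTiter-Glo luminescence, 30 min, room temperature.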

A short description of experiment [3]: qHTS assay to identify small molecule agonists of the NFkB signaling pathway - cell viability counter screen (AID 1159515). Further: series mostly up to about 61 µM; on the % scale 0 is the no-effect control and ±100 the full control effect; nearly all actives have a fitted effect of over 55% in size. Summed up:
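Parallel cytotoxicity counter screen in ME-180 cells carrying an NFkB-response-element beta-lactamase reporter, 2,000 cells/well. Compound exposure lasted 5 hr at 37 C, 5% CO2. Cell viability was quantified by CellTiter-Glo luminescence.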

Experiment [4] is described as follows: qHTS assay to identify small molecule agonists of the endoplasmic reticulum stress response signaling pathway (AID 1159516; active means well fitted activation curve with a large enough effect in the signal ratio in the repeat runs, not every such curve was filed as active; the % refers to the signal ratio; further: potency means the concentration at half of the fitted maximal effect; on activation: on the % scale 0 is the no-effect control and ±100 the full control effect). Summed up:
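Using a HeLa line with an ESRE-driven beta-lactamase gene, agonist activity was measured by FRET substrate fluorescence (460 and 530 nm emission) after cells were treated with compounds for 5 hr at 37 C and 5% CO2.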

A short description of experiment [5]: qHTS assay to identify small molecule agonists of the endoplasmic reticulum stress response signaling pathway - cell viability counter screen (AID 1159517).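 Further: HeLa cells carrying an ER stress response element beta-lactamase reporter; series mostly up to about 61 µM; on the % scale 0 is the no-effect control and ±100 the full control effect; nearly all actives have a fitted effect of over 50% in size.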 Summed up:
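Steps: seed 1,500 ESRE-bla HeLa cells per well; incubate overnight at 37 C, 5% CO2; add compounds in DMSO for 5 hr; run FRET substrate 2 hr RT; add CellTiter-Glo, wait 30 min, read luminescence.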

Experiment [6] in a line: qHTS assay to identify small molecule antagonists of the retinoid-related orphan receptor gamma (ROR-gamma) signaling pathway - cell viability counter screen (AID 1159520; active means well fitted curve in the direction sought with a large enough effect in the repeat runs; an effect the other way counts as inactive or inconclusive; further: nearly all actives have a fitted effect of over 50% in size; further: potency means the concentration at half of the fitted maximal effect; on activity, negative = cytotoxicity: on the % scale 0 is the no-effect control and ±100 the full control effect). Summed up: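 Tet-on ROR gamma CHO cells were given compounds for 2 hr, then doxycycline hyclate at 1 uM final, and incubated 16 hr at 37 C. Viability was measured as ATP content by CellTiter-Glo luminescence.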

The target in experiment [7] is Nuclear receptor ROR-gamma (Homo sapiens) (UniProt P51449). Description: qHTS assay to identify small molecule antagonists of the retinoid-related orphan receptor gamma (ROR-gamma) signaling pathway (AID 1159521; active means well fitted curve in the direction sought with a large enough effect in the repeat runs; an effect the other way counts as inactive or inconclusive; further: nearly all actives have a fitted effect of over 50% in size; further: potency means the concentration at half of the fitted maximal effect). Summed up:
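Luminescence readout (ONE-Glo, 30 min RT) after 16 h doxycycline induction; loss of signal scored as antagonism. CHO cells with TET-inducible RORγ and RORE-LUC reporter; compounds added 2 h before 1 uM final doxycycline.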

Experiment [8] in a line: qHTS assay to identify small molecule agonists of the AP-1 signaling pathway - cell viability counter screen (AID 1159525). Further: nearly all actives have a fitted effect of over 55% in size. Summed up: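 Same-well cytotoxicity counter screen of the Tox21 10K library in ME-180 cells. The readout is ATP-dependent luminescence after 5 h compound treatment. Data are normalised to DMSO and tetra n-octyl ammonium bromide controls.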
The nature of experiment [9]: qHTS assay to identify small molecule agonists of the AP-1 signaling pathway (AID 1159526). Further: potency means the concentration at half of the fitted maximal effect. On activation: on the % scale 0 is the no-effect control and ±100 the full control effect.
For experiment [10], the target named is Retinoic acid receptor RXR-alpha (Homo sapiens) (UniProt P19793). Description: qHTS assay to identify small molecule agonists of the RXR signaling pathway (AID 1159527). Further: nearly all actives have a fitted effect of over 35% in size. Further: potency means the concentration at half of the fitted maximal effect. On activation: on the % scale 0 is the no-effect control and ±100 the full control effect. Summed up: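 Agonist mode; 9-cis retinoic acid positive control. HEK 293T UAS-bla reporter cells, 2% charcoal-stripped FBS, 16 hr compound exposure at 37 C/5% CO2. LiveBLAzer B/G FRET substrate 2 hr RT; ex 405, em 460/530 nm.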
Chain of Retinoic acid receptor RXR-alpha (Homo sapiens) (P19793 whole entry, looked up): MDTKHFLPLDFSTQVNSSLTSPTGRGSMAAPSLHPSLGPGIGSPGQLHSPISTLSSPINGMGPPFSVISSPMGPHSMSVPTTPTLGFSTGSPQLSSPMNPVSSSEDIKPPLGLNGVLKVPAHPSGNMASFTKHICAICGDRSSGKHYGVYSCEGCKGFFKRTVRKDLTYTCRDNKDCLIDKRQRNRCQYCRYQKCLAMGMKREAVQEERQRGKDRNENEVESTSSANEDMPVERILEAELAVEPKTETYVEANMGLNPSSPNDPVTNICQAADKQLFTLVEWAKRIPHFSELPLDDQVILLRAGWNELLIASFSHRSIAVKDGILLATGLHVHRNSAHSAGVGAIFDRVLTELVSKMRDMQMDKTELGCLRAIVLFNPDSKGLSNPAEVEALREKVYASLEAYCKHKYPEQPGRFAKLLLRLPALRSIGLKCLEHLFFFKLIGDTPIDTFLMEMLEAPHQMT

As to `COc1ccc(C(=O)c2ccccc2O)c(O)c1`, the Potency result in experiment [1], in [2], in experiment [3], in experiment [4], in experiment [5] and in experiment [6] was “inactive” throughout. Also, the Potency entry in experiment [7], in experiment [8], in experiment [9] and in [10] was “inactive” in each case.
On to `Cc1ccc(C(C)(C)C)cc1`, for which the Potency entry in experiment [1], in experiment [2], in [3], in [4], in experiment [5] and in experiment [6] was “inactive” each time. In addition, the Potency entry in experiment [7], in experiment [8], in [9] and in [10] was “inactive” each time.
As to `O=S1(=O)CCCO1`, the Potency entry in [1], in experiment [2], in experiment [3], in experiment [4], in experiment [5] and in [6] was “inactive” each time. In addition, the Potency entry in experiment [7], in [8], in [9] and in [10] was “inactive” each time.
Turning to `O=Cc1ccccc1C=O`, the Potency entry in [1], in experiment [3], in experiment [4], in experiment [5], in experiment [8] and in experiment [9] was “inactive” in each case. The Potency entry in experiment [10] was “inactive”. For the same compound, the Potency in [2] was 21.9 µM (active) and inactive; in experiment [6], 7.7 µM (active) and inactive; in experiment [7] it was 17.2 µM (active) and inactive.
For `Cc1ccc(C)c(O)c1`, the Potency result in [1], in experiment [2], in experiment [3], in [4], in experiment [5] and in experiment [6] was “inactive” in each case. Besides, the Potency entry in experiment [7], in experiment [8], in experiment [9] and in [10] was “inactive” throughout.
As for `O=[Se](O)O`, the Potency entry in experiment [1], in experiment [3], in experiment [4], in experiment [5] and in [8] was “inactive” each time. For the same compound, the Potency in experiment [6] was 54.5 µM (active); in [7], 1.65 µM (active); in experiment [9], “inactive and 5.28 µM (active)”. In addition, in [6], the activity, negative = cytotoxicity was -10.3% [at 19 µM] (inactive).
For `C[N+](C)(C)CCO`, the Potency result in experiment [1], in experiment [2], in experiment [3], in [4], in experiment [5] and in experiment [6] was “inactive” in each case. Also, the Potency result in [7], in experiment [8], in [9] and in experiment [10] was “inactive” each time.
`O=C(O)COCCN1CCN(C(c2ccccc2)c2ccc(Cl)cc2)CC1` (configuration not stated): the Potency result in experiment [1], in experiment [2], in [3], in experiment [4], in experiment [5] and in [6] was “inactive” each time. Further, the Potency result in experiment [7], in experiment [8], in experiment [9] and in experiment [10] was “inactive” each time.
As for `Clc1ccc(Sc2cc(Cl)c(Cl)cc2Cl)cc1`, the Potency result in [1], in experiment [3], in experiment [4], in [5], in [6] and in experiment [7] was “inactive” each time. Moreover, the Potency result in [8], in experiment [9] and in experiment [10] was “inactive” in each case.
Take `CCC/C=C/C=O`: the Potency result in [1], in [3], in experiment [4], in experiment [5], in [6] and in experiment [7] was “inactive” throughout. For the same compound, the Potency result in experiment [8], in experiment [9] and in experiment [10] was “inactive” each time.
For `CC(=O)Oc1c(C)c(C)c2c(c1C)CC[C@@](C)(CCC[C@H](C)CCC[C@H](C)CCCC(C)C)O2`, the Potency in [1] is 49 µM (active) and inactive. For the same compound, the Potency result in [2], in experiment [3], in experiment [4], in experiment [5], in experiment [6] and in experiment [7] was “inactive” in each case. The Potency result in experiment [8], in experiment [9] and in experiment [10] was “inactive” throughout.
Consider `CC(C)=CCO`, for which the Potency result in experiment [1], in experiment [3], in [4], in [5], in experiment [6] and in experiment [7] was “inactive” throughout. Besides, the Potency entry in [8], in experiment [9] and in experiment [10] was “inactive” throughout.
For the compound `NCCOCCO`, the Potency result in experiment [1], in experiment [2], in [3], in experiment [4], in experiment [5] and in experiment [6] was “inactive” throughout. The Potency entry in experiment [7], in experiment [8], in [9] and in [10] was “inactive” in each case.
In the case of `CC(C)(Oc1ccc(Cl)cc1)C(=O)O`, the Potency entry in experiment [1], in experiment [3], in experiment [4], in experiment [5], in experiment [6] and in experiment [7] was “inactive” throughout. Besides, the Potency entry in [8], in [9] and in [10] was “inactive” each time.
Turning to `Nc1cc(Cl)c(N)c(Cl)c1`, the Potency result in experiment [1], in experiment [2], in experiment [3], in [4], in experiment [5] and in experiment [6] was “inactive” in each case. In addition, the Potency result in [7], in experiment [8], in [9] and in [10] was “inactive” in each case.
As for `CCCCCCC(C)O` (configuration not stated), the Potency result in experiment [1], in experiment [2], in [3], in experiment [4], in [5] and in experiment [6] was “inactive” in each case. Moreover, the Potency result in experiment [7], in experiment [8] and in [9] was “inactive” in each case. The Potency in [10] is 17.7 µM (active) and inactive.
For `CC(=O)Nc1ccc2c(c1)Cc1cc(NC(C)=O)ccc1-2`, the Potency entry in experiment [1], in [3], in experiment [4], in experiment [5], in [6] and in [7] was “inactive” each time. The Potency entry in experiment [8], in experiment [9] and in experiment [10] was “inactive” throughout.
Turning to `c1ccc2c(c1)ccc1cc3c(ccc4ccccc43)cc12`, the Potency result in experiment [1], in experiment [2], in experiment [3], in experiment [5], in experiment [6] and in experiment [7] was “inactive” in each case. Further, the Potency entry in [8], in [9] and in experiment [10] was “inactive” throughout. For the same compound, the Potency in experiment [4] is 7.67 µM (active).
Turning to `C[C@]12CC[C@@H]3c4ccc(O)cc4CC[C@H]3[C@@H]1CC[C@@H]2O`, the Potency result in [1], in experiment [2], in [3], in experiment [4], in experiment [5] and in experiment [6] was “inactive” each time. For the same compound, the Potency entry in [8] and in [9] was “inactive” in each case. Moreover, the Potency in [7] was 27.3 µM (active).
Take `Nc1ccc(N)c(Cl)c1`: the Potency result in [1], in [3], in [4], in experiment [5], in experiment [6] and in experiment [10] was “inactive” each time.
Consider `Cc1ccc2c(c1)C(=O)OC2=O`, for which the Potency entry in experiment [1], in experiment [3], in experiment [4], in experiment [5], in [6] and in experiment [8] was “inactive” in each case. The Potency result in experiment [9] and in experiment [10] was “inactive” in each case.
